Results published in ChEMBL document CHEMBL2218924, “A broad activity screen in support of a chemogenomic map for kinase signalling research and drug discovery” (Biochem J, 2013).

Legend:
[1] = biological target: Death-associated protein kinase 1 (Homo sapiens) (UniProt P53355); details: at 10 µM
[2] = biological target: Death-associated protein kinase 2 (Homo sapiens) (UniProt Q9UIK4); details: at 1 µM
[3] = biological target: T1, Serine/threonine-protein kinase DCLK2 (Homo sapiens) (UniProt Q8N568); details: at 1 µM
T1 sequence (whole entry): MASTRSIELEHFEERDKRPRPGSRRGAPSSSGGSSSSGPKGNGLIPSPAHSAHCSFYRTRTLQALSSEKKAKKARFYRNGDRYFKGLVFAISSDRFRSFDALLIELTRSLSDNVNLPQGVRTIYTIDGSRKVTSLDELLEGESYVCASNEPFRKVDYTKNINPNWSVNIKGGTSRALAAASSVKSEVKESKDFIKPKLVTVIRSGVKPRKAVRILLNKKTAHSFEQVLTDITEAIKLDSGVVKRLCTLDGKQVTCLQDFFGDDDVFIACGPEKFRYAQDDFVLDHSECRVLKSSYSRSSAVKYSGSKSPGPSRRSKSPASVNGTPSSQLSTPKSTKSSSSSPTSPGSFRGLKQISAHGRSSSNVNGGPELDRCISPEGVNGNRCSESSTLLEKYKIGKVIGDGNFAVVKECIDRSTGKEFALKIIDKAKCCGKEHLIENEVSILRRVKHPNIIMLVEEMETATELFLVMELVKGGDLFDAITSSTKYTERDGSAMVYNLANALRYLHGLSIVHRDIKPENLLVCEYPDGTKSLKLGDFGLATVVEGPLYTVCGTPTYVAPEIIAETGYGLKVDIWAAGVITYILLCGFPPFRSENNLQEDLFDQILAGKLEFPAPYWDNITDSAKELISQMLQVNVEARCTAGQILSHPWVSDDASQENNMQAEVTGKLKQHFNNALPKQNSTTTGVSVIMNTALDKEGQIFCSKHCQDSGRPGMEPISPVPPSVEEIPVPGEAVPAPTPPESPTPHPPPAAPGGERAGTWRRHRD

[4] = biological target: T1, Serine/threonine-protein kinase DCLK2 (Homo sapiens); details: at 10 µM
[5] = biological target: T2, Discoidin domain-containing receptor 2 (Homo sapiens) (UniProt Q16832); details: at 10 µM
T2 sequence (whole entry): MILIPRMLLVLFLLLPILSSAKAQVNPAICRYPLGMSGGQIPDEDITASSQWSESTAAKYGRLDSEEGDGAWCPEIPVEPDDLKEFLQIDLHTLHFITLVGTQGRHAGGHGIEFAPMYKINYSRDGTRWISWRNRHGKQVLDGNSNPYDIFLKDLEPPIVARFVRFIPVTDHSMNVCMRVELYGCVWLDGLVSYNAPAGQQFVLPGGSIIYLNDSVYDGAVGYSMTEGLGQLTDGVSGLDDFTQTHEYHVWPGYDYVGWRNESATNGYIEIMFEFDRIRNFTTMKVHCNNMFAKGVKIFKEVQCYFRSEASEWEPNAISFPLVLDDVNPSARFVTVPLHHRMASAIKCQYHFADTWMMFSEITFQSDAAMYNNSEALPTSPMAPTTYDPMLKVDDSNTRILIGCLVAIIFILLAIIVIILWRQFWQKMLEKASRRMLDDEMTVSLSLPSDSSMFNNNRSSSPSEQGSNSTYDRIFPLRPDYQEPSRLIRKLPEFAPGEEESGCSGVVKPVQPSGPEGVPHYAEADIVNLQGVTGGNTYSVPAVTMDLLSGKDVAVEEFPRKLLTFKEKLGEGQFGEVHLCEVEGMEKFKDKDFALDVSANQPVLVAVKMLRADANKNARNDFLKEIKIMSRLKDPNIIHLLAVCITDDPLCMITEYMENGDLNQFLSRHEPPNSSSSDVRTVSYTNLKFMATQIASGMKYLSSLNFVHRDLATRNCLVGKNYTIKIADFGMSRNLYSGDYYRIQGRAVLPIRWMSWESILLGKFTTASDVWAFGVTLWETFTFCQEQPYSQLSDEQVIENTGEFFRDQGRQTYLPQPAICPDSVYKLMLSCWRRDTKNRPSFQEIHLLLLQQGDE

[6] = biological target: T3, Myotonin-protein kinase (Homo sapiens) (UniProt Q09013); details: at 1 µM
T3 sequence (whole entry): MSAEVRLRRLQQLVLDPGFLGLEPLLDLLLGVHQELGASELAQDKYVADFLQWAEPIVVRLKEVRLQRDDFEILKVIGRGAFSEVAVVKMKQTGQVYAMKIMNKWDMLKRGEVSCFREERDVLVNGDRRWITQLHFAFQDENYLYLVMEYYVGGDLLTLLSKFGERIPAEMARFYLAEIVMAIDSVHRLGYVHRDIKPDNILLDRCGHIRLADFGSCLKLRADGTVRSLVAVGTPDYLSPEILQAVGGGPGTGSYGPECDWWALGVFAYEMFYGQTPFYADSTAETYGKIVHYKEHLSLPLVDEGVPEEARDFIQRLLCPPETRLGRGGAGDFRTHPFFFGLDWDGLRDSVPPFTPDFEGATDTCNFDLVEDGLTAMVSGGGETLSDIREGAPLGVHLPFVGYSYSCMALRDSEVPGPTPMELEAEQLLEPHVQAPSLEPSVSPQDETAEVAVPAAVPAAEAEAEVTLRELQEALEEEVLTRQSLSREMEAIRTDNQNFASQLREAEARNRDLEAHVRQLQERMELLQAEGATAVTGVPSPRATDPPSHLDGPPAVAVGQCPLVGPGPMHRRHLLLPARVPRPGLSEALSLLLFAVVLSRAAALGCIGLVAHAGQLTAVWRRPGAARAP

[7] = biological target: T3, Myotonin-protein kinase (Homo sapiens); details: at 10 µM
[8] = biological target: T4, Serine/threonine-protein kinase 17A (Homo sapiens) (UniProt Q9UEE5); details: at 1 µM
T4 sequence (whole entry): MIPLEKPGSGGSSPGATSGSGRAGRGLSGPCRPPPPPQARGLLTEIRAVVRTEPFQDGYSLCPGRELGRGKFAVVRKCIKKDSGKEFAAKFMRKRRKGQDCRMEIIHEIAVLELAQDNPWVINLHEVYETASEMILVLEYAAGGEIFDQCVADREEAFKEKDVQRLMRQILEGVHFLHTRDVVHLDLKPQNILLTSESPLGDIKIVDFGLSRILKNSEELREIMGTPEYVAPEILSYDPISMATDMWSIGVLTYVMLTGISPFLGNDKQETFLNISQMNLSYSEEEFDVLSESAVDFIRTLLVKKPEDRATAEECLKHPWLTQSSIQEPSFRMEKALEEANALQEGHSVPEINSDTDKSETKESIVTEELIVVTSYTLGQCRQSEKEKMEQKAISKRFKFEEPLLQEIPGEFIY

[9] = biological target: T4, Serine/threonine-protein kinase 17A (Homo sapiens); details: at 10 µM
[10] = biological target: T5, Dual specificity tyrosine-phosphorylation-regulated kinase 2 (Homo sapiens) (UniProt Q92630); details: at 1 µM
T5 sequence (whole entry): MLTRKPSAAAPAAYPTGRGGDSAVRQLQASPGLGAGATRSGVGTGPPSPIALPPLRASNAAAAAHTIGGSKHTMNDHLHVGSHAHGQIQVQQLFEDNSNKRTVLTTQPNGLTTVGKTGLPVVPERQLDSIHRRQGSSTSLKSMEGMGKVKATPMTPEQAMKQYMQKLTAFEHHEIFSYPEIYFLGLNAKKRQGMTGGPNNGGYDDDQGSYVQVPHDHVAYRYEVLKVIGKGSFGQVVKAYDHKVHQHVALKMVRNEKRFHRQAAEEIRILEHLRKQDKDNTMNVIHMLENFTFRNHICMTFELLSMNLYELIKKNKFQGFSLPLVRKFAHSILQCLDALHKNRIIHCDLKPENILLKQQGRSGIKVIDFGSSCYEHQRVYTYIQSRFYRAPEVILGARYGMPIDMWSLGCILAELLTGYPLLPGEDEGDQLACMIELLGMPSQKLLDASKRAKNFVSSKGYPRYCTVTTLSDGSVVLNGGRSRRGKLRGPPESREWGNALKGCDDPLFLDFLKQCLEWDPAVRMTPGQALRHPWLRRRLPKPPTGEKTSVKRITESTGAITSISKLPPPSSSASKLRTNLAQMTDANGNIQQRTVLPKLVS

[11] = biological target: T5, Dual specificity tyrosine-phosphorylation-regulated kinase 2 (Homo sapiens); details: at 10 µM
[12] = biological target: T6, Ephrin type-A receptor 1 (Homo sapiens) (UniProt P21709); details: at 1 µM
T6 sequence (whole entry): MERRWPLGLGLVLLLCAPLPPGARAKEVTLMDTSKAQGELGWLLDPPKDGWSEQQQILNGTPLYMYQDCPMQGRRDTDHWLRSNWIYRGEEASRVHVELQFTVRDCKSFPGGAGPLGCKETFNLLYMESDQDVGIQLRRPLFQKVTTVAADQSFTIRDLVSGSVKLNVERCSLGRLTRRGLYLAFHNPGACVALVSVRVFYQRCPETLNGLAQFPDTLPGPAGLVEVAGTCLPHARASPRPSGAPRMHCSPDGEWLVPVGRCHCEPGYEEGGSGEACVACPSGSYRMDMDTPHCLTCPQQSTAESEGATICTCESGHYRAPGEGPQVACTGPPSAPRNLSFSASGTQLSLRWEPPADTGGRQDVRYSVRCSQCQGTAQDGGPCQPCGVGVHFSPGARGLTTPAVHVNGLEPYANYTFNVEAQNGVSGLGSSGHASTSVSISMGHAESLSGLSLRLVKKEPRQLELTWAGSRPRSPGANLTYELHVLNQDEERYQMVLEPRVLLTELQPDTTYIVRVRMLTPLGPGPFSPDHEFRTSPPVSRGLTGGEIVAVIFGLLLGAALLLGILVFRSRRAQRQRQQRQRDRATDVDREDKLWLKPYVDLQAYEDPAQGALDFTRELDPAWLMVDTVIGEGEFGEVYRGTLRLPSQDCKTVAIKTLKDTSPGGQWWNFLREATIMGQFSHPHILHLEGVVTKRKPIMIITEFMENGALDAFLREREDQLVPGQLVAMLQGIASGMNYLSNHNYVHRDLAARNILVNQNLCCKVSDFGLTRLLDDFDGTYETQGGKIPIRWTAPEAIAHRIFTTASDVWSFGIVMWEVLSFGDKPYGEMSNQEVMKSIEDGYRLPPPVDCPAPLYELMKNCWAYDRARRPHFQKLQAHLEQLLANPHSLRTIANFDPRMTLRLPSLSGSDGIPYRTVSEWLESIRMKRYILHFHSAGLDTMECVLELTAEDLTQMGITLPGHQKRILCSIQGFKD

[13] = biological target: T6, Ephrin type-A receptor 1 (Homo sapiens); details: at 10 µM
[14] = biological target: Ephrin type-A receptor 2 (Homo sapiens) (UniProt P29317); details: at 1 µM
Sequence of Ephrin type-A receptor 2 (Homo sapiens) (P29317 whole entry): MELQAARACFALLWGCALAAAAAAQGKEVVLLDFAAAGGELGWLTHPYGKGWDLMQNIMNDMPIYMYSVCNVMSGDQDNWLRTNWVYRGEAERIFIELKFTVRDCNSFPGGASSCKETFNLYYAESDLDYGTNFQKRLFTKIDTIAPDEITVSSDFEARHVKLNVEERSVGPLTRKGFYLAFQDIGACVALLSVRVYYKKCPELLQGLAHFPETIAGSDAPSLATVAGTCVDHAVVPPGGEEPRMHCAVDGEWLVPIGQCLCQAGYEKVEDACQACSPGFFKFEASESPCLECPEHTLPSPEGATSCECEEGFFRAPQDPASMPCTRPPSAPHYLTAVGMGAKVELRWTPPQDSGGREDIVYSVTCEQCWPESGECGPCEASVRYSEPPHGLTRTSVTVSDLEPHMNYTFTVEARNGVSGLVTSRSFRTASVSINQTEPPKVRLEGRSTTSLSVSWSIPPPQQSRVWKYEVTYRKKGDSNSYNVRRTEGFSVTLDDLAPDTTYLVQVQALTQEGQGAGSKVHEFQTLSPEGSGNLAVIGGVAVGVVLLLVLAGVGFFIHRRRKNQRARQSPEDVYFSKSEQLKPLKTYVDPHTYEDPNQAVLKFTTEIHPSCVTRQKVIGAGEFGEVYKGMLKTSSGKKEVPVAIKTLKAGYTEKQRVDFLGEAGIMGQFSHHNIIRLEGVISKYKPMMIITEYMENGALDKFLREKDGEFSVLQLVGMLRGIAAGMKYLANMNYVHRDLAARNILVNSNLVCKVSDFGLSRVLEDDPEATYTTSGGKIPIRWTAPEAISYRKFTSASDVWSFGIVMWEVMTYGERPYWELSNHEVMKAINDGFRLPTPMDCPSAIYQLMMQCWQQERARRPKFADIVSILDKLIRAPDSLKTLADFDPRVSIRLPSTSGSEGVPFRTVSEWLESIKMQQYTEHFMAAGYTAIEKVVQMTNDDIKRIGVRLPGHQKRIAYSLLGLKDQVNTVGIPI

[15] = biological target: Ephrin type-A receptor 2 (Homo sapiens) (UniProt P29317); details: at 10 µM
[16] = biological target: T7, Ephrin type-A receptor 3 (Homo sapiens) (UniProt P29320); details: at 1 µM
T7 sequence (whole entry): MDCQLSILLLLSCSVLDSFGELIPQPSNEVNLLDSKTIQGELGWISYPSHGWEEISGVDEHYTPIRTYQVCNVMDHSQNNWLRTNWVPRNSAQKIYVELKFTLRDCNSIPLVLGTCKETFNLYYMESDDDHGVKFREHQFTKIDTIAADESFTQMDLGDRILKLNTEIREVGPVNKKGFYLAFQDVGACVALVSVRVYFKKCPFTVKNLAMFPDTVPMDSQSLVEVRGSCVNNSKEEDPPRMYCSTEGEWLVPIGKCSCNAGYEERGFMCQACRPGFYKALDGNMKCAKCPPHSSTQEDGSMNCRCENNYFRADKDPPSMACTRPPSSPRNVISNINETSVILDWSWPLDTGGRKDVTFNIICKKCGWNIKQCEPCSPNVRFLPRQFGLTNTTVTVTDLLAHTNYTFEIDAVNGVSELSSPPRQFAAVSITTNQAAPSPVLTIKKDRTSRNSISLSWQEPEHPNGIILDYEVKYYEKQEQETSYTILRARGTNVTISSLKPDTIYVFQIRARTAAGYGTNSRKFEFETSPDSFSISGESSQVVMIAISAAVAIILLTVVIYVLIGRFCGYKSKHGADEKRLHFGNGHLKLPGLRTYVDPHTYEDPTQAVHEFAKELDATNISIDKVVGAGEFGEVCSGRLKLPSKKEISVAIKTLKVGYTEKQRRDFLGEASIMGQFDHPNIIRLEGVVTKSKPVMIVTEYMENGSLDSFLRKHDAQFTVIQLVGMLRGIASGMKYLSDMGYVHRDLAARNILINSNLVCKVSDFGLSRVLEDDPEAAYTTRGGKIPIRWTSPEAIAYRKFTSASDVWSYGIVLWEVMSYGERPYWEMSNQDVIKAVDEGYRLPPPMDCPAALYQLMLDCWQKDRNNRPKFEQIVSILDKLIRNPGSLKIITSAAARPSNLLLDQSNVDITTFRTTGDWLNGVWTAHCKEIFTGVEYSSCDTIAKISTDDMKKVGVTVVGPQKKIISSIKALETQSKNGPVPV

[17] = biological target: Death-associated protein kinase 2 (Homo sapiens) (UniProt Q9UIK4); details: at 10 µM
[18] = biological target: T2, Discoidin domain-containing receptor 2 (Homo sapiens); details: at 1 µM
[19] = biological target: Epidermal growth factor receptor (Homo sapiens) (UniProt P00533); details: at 1 µM
Sequence of Epidermal growth factor receptor (Homo sapiens) (P00533 whole entry): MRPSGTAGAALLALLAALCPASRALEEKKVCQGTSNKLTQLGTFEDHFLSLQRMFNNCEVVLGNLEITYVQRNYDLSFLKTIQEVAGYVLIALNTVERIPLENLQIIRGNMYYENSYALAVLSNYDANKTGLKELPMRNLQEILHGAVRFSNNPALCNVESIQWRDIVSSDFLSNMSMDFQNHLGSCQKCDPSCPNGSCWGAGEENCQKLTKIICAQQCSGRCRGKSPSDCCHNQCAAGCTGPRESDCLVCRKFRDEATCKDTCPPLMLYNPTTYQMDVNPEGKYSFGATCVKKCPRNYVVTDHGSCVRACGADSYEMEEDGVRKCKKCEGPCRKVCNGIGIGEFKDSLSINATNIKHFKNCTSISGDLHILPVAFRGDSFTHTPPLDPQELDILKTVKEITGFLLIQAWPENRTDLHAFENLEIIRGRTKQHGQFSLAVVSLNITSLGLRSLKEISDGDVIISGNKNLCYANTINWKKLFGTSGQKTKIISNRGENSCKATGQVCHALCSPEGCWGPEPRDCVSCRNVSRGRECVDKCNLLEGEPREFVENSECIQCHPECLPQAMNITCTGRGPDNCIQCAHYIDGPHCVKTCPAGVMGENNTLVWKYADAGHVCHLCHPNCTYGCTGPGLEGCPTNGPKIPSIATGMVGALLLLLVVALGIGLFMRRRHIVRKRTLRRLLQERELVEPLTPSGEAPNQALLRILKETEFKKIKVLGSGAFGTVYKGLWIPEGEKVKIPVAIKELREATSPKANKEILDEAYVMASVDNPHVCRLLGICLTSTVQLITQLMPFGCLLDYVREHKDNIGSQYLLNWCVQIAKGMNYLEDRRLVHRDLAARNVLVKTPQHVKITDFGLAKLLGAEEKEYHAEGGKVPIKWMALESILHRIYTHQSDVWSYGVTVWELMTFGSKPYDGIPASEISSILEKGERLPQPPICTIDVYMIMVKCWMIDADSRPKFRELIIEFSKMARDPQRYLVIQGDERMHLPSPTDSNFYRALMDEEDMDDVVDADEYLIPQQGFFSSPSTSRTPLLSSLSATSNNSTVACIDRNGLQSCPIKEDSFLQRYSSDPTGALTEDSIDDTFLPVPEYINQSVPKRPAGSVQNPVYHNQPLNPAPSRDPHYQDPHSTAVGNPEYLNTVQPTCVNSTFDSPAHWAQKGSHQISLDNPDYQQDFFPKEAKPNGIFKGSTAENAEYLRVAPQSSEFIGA

[20] = biological target: Epidermal growth factor receptor (Homo sapiens) (UniProt P00533); details: at 10 µM

Sequence of Death-associated protein kinase 1 (Homo sapiens) (P53355 whole entry, looked up): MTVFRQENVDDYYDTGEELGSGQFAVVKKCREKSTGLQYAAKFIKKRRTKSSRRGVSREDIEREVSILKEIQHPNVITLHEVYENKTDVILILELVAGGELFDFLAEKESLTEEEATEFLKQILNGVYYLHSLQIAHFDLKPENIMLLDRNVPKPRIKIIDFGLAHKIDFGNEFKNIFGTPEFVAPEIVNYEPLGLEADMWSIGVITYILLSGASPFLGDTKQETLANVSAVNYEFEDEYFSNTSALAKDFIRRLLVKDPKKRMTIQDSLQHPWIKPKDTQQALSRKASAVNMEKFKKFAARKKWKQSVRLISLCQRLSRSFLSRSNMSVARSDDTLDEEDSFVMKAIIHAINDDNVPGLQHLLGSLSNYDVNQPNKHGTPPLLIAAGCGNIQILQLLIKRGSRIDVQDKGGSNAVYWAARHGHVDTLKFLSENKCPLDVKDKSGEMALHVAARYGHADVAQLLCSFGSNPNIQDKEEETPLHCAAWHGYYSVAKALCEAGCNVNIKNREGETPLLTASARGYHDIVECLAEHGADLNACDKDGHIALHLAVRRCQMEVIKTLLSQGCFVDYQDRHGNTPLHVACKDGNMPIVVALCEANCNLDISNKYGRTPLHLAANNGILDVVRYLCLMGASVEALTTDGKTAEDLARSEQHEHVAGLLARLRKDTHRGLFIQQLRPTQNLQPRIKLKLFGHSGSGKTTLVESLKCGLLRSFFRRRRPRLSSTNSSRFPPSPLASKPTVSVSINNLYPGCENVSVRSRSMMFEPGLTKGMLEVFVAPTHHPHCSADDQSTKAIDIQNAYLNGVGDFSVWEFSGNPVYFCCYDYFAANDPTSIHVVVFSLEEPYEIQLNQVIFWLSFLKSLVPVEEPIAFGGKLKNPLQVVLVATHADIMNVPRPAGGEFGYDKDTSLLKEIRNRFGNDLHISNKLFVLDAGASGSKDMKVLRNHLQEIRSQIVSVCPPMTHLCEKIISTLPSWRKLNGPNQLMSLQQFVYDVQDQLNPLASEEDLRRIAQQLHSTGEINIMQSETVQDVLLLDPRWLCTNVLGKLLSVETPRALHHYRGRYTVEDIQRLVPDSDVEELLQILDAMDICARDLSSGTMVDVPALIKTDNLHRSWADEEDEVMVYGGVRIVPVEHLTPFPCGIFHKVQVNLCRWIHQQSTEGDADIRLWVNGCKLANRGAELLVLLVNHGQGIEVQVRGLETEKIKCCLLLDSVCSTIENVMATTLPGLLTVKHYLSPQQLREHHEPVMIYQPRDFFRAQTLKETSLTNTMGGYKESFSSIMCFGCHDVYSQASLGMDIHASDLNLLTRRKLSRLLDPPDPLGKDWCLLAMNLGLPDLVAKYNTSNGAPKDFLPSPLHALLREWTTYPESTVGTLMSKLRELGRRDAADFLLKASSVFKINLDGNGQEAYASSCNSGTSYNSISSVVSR
Sequence of Death-associated protein kinase 2 (Homo sapiens) (Q9UIK4 whole entry, looked up, the tested form may be a part): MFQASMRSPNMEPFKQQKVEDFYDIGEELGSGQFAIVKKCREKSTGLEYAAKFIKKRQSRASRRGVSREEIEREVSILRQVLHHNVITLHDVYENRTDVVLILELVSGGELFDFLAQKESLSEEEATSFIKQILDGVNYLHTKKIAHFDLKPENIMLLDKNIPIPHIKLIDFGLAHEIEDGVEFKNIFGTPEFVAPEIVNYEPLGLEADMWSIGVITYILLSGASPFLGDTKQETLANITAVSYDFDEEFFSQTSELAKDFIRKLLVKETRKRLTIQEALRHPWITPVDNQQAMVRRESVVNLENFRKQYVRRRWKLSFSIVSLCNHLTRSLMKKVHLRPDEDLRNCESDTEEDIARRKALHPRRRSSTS

SMILES	residual activity [1]	residual activity [2]	residual activity [3]	residual activity [4]	residual activity [5]	residual activity [6]	residual activity [7]	residual activity [8]	residual activity [9]	residual activity [10]	residual activity [11]	residual activity [12]	residual activity [13]	residual activity [14]	residual activity [15]	residual activity [16]	residual activity [17]	residual activity [18]	residual activity [19]	residual activity [20]
c1ccc2c(-c3ccncc3)c[nH]c2c1	91%	100%	75%	98%	97%	147%	132%	102%	60%	77%	21%	87%	69%	104%	92%	106%				
O=C1Nc2cc(Br)ccc2/C1=C1/Nc2ccccc2/C1=N\O	46%	50%	89%	76%	37%	110%	84%	8%	10%			99%	92%	27%	20%	25%	26%	74%	66%	33%
N#CC(C#N)=C(N)/C(C#N)=C/c1ccc(O)cc1	92%	99%	94%	47%	97%		148%	91%		85%	93%						97%	116%		
COc1cc2ncc(-c3ccccc3)nc2cc1OC	78%	83%		52%	92%			124%		93%	99%	90%	94%		93%					
Ic1cccc(CSc2nnc(-c3ccncc3)o2)c1	76%	96%	100%	97%	82%	82%	81%	100%	3%	87%	60%	95%	88%	90%	91%	96%	100%	86%		
